Compound activity from PubChem BioAssay.
Cycloheximide cs: counter-screen for Shiga toxin inhibitors: cycloheximide protein synthesis inhibition; cell reporter, cycloheximide protein synthesis inhibition counterscreen; max response, %; hit rate 12% among 300,000; in the data active means max response mostly above about 13%, no sharp cut-off; inactive means mostly below about 14%; further: read at 38.3 µM for the half of the compounds with a filed dose; 0% is about no effect
Pf growth 48h: inhibits P. falciparum growth in the first generation, 48 h; P. falciparum luciferase growth in erythrocytes, 48 h; hit rate 5.9% among 310,000; Potency, µM (doses to about 28.7 µM), for the others: at the highest dose activity change, negative = inhibition, actives largely listed as inhibitors; further: potency means the concentration at half of the fitted maximal effect; on the % scale 0 is the no-effect control and ±100 the full control effect
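Cell-based growth assay: transgenic P. falciparum expressing firefly luciferase, cultured in red cells within RPMI 1640 containing 0.5% w/v Albumax, 24 mM bicarbonate and gentamycin. A drop in luciferase activity indicates inhibition.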
Shiga inhibitor: Shiga toxin inhibition | Vero cells, Shiga toxin protein synthesis inhibition reporter | hit rate 9.2% among 290,000 | AID 2315 | inhibition, % at 38.7 µM; in the data active means inhibition mostly above about 28%, no sharp cut-off; inactive means mostly below about 43%; further: 0% is about no effect
Pf growth 96h: P. falciparum growth inhibition at 96 hour, primary screen for plastid delayed-death inhibitors. hit rate 6.9% among 320,000. AID 504834. P. falciparum luciferase reporter growth, 96 h. Potency, µM (doses to about 28.7 µM), for the others: at the top dose activity change, negative = inhibition, usual class: inhibitors; further: potency means the concentration at half of the fitted maximal effect; on the % scale 0 is the no-effect control and ±100 the full control effect
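Two-generation exposure (96 h) targets delayed-death phenotype. Reporter parasites carrying integrated firefly luciferase, in red cells at 2% hematocrit and 0.05% parasitemia final, kept at 37 C, 5% CO2; luminescence loss indicates inhibition.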
An asterisk follows results filed as active; i = inactive; ? = inconclusive; nt = not tested or not shown; [ ] = remark or other dose. Rows were chosen to be rich in hits. Some 21% of all compounds tested hit in one or more screens of this group. Unless noted, the call rests on the fitted dose curve; in most records, active means well fitted inhibition curve with a large enough effect; inconclusive means small, poorly fitted or top-dose-only effect, or another doubt; inactive means no such curve, though single readings can be large or run the other way.

SMILES | Cycloheximide cs | Pf growth 48h | Shiga inhibitor | Pf growth 96h
Cc1occc1C(=O)O/N=C(\N)c1ccc(Cl)cc1 | 66.1* | ? | 135.9* | ?
Cc1cc(C)c(NC(=O)CN2CCN(c3ccccn3)CC2)c(C)c1 | 0.7 | -4.9% | -7.7 | 3.0%
NC(=O)c1cc(S(=O)(=O)NCCc2ccc(Cl)cc2)cs1 | -2.9 | ? | -3.2 | -9.6%
CN(c1ccccc1C(=O)NCc1ccccn1)S(C)(=O)=O | -0.9 | 14.7µM* | -1.6 | nt
O=C(CCNC(=O)c1ccccc1Cl)Nc1nc(-c2ccc(F)cc2)cs1 | 0.4 | 0.0% | -4.8 | ?
CCOc1cc(C(=O)N=c2sccn2C)cc(Br)c1OC | 12.3 | ? | -4.8 | 7.38µM*
Fc1ccccc1NC(=S)NCCc1ccccc1 | 39.0* | 57.1% | 59.4* | 62.7%
Cc1ccc(OCCn2c(C3CC(=O)N(Cc4ccccc4)C3)nc3ccccc32)cc1 (stereo not drawn) | -6.5 | ? | 14.0 | ?
CCc1ccccc1NS(=O)(=O)Cc1ccccc1 | 9.2 | 2.4% | -8.1 | ?
CCN1CCN(CCCNC(=O)c2ccccc2NC(=O)C2=C(C)OCCS2)CC1 | 3.9 | -30.8% | -9.3 | ?
COc1ccc(CNC(=O)N2CCN(c3ccccc3)CC2)cc1 | 1.0 | 28.1% | -3.6 | 20.4%
CC(C)NCC(O)COc1ccc(COCCOC(C)C)cc1 (stereo not drawn) | 11.1 | 1.9% | 28.0* | 15.9%
Cc1cc(C)cc(-c2nnc(SCC(=O)N3CCN(C(=O)c4ccco4)CC3)o2)c1 | -2.5 | ? | 23.8 | 11.7µM*
CC(Cc1cccs1)NC(=O)CCCn1nnnc1CN1CCOCC1 (stereo not drawn) | -2.8 | 13.5% | -37.0 | ?
COc1ccc(-c2cn(-c3ccc(Cl)cc3)c3[n+]2CCCCC3)cc1 | -0.5 | ? | 13.1 | ?
COc1ccc(-c2ccc(C)cc2)cc1C1C2C=CCC(C)C2C(=O)N1Cc1ccccc1 (stereo not drawn) | -4.6 | nt | -3.4 | nt
CCOc1ccc(C(=O)Nc2ccc(N3CCN(C)CC3)cc2)cc1 | 12.0 | 3.6% | 14.6 | -15.5%
S=C(Nc1ccc(Cl)cc1Cl)N1CCOCC1 | -0.5 | 0.8% | -10.6 | -21.8%
O=C(CNCC1(N2CCOCC2)CCCCC1)Nc1ccc(Cl)cc1 | -2.1 | 0.0% | -13.5 | -27.4%
COc1cccc(OC)c1C(=O)Nc1ccc(C(=O)c2ccncc2)cc1 | nt | 41.6% | nt | 49.3%
Cc1cccc(/C=N/n2c(-c3ccccn3)n[nH]c2=S)c1 | 34.9* | 17.0% | 47.4* | -18.5%
CCCCSc1nc2sc3c(c2c(=O)n1-c1ccc(OC)cc1)CCN(C)C3 | -0.2 | 9.28µM* | -8.9 | ?
CC(OC(=O)Cc1n[nH]c(=O)c2ccccc12)C(=O)Nc1ccc(F)cc1Cl (stereo not drawn) | nt | ? | nt | 8.2%
O=C(NCc1ccccc1Cl)c1ccncc1 | -1.6 | 4.5% | -2.0 | -11.5%
CCc1ccccc1NC(=O)NC(C)c1ccc2c(c1)OCO2 (stereo not drawn) | -3.9 | 4.6% | -1.2 | ?
SMILES | Cycloheximide cs | Pf growth 48h | Shiga inhibitor | Pf growth 96h
CCc1ccc(N(C(=O)CCC(=O)Nc2cc(C)on2)C(C(=O)NC(C)(C)C)c2ccc(OC)cc2)cc1 (stereo not drawn) | -0.5 | 2.08µM* | -5.3 | 12.2%
CN(C)Cc1c(C(=O)N/N=C/c2ccncc2)nnn1-c1nonc1N | -1.1 | nt | -7.6 | 2.6%
O=C(COc1ccccc1)N1CCN(CC(O)COc2ccccc2)CC1 (stereo not drawn) | -4.6 | -11.7% | 31.8 | 14.7µM*
Cc1cc(NC(=O)CN2C(=O)NC3(CCCCCC3)C2=O)ccc1Br | nt | -27.8% | nt | -21.6%
Cc1ccc(Nc2nc(N)nc(CN3CCc4ccccc4C3)n2)cc1 | 10.3 | ? | 7.2 | -1.9%
COc1ccccc1NC(=O)C1CCCN1C(=O)Nc1ccc(F)cc1 (stereo not drawn) | 4.2 | -6.4% | -12.4 | -18.7%
CC(C)c1ccc(OCC(=O)N2CCN(C(=O)c3ccco3)CC2)cc1 | -3.6 | 3.5% | -12.6 | ?
COc1ccc(CCNC(=O)CNCC2CCCCC2)cc1OC | -1.3 | ? | 21.8 | -27.6%
CCC(=O)NC(c1cccs1)c1cc(Br)c2cccnc2c1O (stereo not drawn) | nt | 0.928µM* | nt | 2.94µM*
CC(=O)NCCCS(=O)(=O)O | nt | -2.7% | nt | -48.4%
COc1ccc(NC(=O)C2CCCN(S(=O)(=O)c3ccc4c(c3)CCCN4C(C)=O)C2)cc1 (stereo not drawn) | 3.7 | 11.7µM* | -1.0 | -21.7%
CN(C)S(=O)(=O)c1ccc(NC(=O)CN2CCCc3ccccc32)cc1 | 11.8 | -14.3% | 43.2 | ?
CC(C)Sc1nnc([C@@H](N)Cc2ccccc2)o1 | 42.6* | 50.6% | 35.5 | 88.4%
CCN(CC(=O)Nc1cc(Cl)ccc1C)C(=O)c1ccc(=O)n(Cc2ccccc2)n1 | 1.8 | ? | -13.1 | 9.28µM*
CCNC(=S)N/N=C/c1cccc(C)c1 | 36.9* | -24.8% | 56.0* | 90.3%
Cc1ccc(NC(=O)COc2cccc(-n3cnnn3)c2)cc1S(=O)(=O)N1CCOCC1 | nt | 13.1µM* | nt | ?
O=C(CN1CCCC1)Nc1ccccc1Cl | 4.8 | nt | -2.1 | 6.0%
COC(=O)C1C(=O)C2=C(CC1C)NC(C)=C(C(=O)OCc1ccc(OC)cc1)C2c1ccc(C)o1 (stereo not drawn) | -1.6 | ? | 2.8 | ?
CC(C)N(Cc1nccn1C)C(=O)CC1C(=O)NCCN1Cc1ccc(F)cc1 (stereo not drawn) | -11.2 | 15.6% | 9.3 | 13.1µM*
C=C(C)[C@]12C[C@@H](C)[C@@]34OC(Cc5ccccc5)(O[C@@H]1[C@@H]3C=C(COC(=O)Cc1cc(I)c(O)c(OC)c1)C[C@]1(O)C(=O)C(C)=C[C@@H]41)O2 | 11.8 | nt | 7.4 | nt
Cc1cccc(C)c1NC(=O)CSc1nc2ccccc2c(=O)[nH]1 | -1.4 | -0.2% | -2.5 | 0.415µM*
Cc1ccc(CN2CC(=O)N3[C@H]4c5cc(C)ccc5OC[C@@H]4[C@H](c4ccccc4)[C@]3(C)C2=O)cc1 | nt | 5.86µM* | nt | 95.9%
CCN1CCN(c2ccc(S(=O)(=O)N3CCCCC3)cc2NC(=O)C(C)Oc2ccc(F)cc2)CC1 (stereo not drawn) | nt | 8.28µM* | nt | -23.9%
Cc1ccc(Nc2nc(N)nc(CCl)n2)c(C)c1 | 78.5* | ? | 105.9* | -13.0%
Cc1ccc(-c2nc3ccccc3o2)cc1NC(=S)NC(=O)c1cccs1 | 32.4* | 103.8% | 97.6* | 35.8%
SMILES | Cycloheximide cs | Pf growth 48h | Shiga inhibitor | Pf growth 96h
COc1ccc(C(=O)Nc2c3c(nn2-c2ccc(Cl)cc2)CS(=O)(=O)C3)cc1 | -3.6 | ? | -2.8 | ?
Cc1ccc(C(C)C)c(OCCNC(=S)Nc2cccc3ccccc23)c1 | 8.8 | 9.28µM* | 21.9 | ?
COc1ccccc1N1CCN(c2ccc3ccccc3n2)CC1 | 44.7* | 104.1% | 70.0* | 179.7%
Cn1ccc(NC(=O)Nc2ccc(Cl)cc2Cl)n1 | 51.5* | 84.3% | 21.8* | ?
CC1=C([N+](=O)[O-])C(c2ccccc2C(F)(F)F)NC(=O)N1C (stereo not drawn) | -2.9 | 16.5% | 12.6 | -1.8%
COc1cc2c(cc1OC)C1O[C@](CCCCN3C(=O)c4ccccc4C3=O)(C2)OC2=C1C(=O)CC(C)(C)C2 | -2.2 | 0.239µM* | i | ?
COc1ccc(CCNC(=O)c2ccc3c(=O)n4c(nc3c2)CCC4)cc1OC | nt | -24.0% | nt | 8.6%
CCN(Cc1ccccc1)C(c1cc2cc(C)cc(C)c2[nH]c1=O)c1nnnn1CCOC (stereo not drawn) | -1.0 | ? | 10.0 | 0.1%
CC(C)CC(=O)Nc1nnc(SCC(=O)NCC2CCCO2)s1 (stereo not drawn) | -1.7 | 7.0% | 12.6 | ?
COC(=O)CCCCCN1C(=O)/C(=C\c2ccncc2)SC1=S | -0.8 | -1.0% | -14.4 | ?
CCN(CC)S(=O)(=O)c1ccc(N2CCN(C)CC2)c(NC(=O)CSCC(=O)Nc2cccc(C)c2)c1 | nt | 16.5µM* | nt | ?
